Here are results for 20 compounds from PubChem BioAssay (NCATS).

Inconclusive results are not listed. Active and inactive are the calls of the source. Unless noted, calls come from the whole dose curve; as a rule, active = well fitted curve in the direction sought with a large enough effect; inconclusive = small, poorly fitted or top-dose-only effect, or another doubt; inactive = no such curve, though single readings can be large; an effect the other way counts as inactive or inconclusive.

Assay [1] can be described thus: qHTS for Inhibitors of the Functional Ribonucleoprotein Complex (vRNP) of Lassa (LASV) Arenavirus: Viability assay - alamar blue signal for LASV Primary Screen (AID 1347083; calls by dose curve; tested in HEK293 reporter line; note: nearly all actives have a fitted effect of over 80% in size; note: potency is the fitted concentration of half-maximal effect). (In general: qHTS replaces the single test concentration by a dilution series.)
Assay [2] can be described thus: qHTS for Inhibitors of the Functional Ribonucleoprotein Complex (vRNP) of Lymphocytic Choriomeningitis Arenaviruses (LCMV): Viability assay - alamar blue signal for LCMV Primary Screen (AID 1347085; calls by dose curve; tested in HEK293 reporter line; note: nearly all actives have a fitted effect of over 80% in size; note: potency is the fitted concentration of half-maximal effect).
Assay [3] deals with Nucleoprotein (Lymphocytic choriomeningitis virus (strain Armstrong)) (UniProt P09992). The assay can be described thus: qHTS for Inhibitors of the Functional Ribonucleoprotein Complex (vRNP) of Lymphocytic Choriomeningitis Arenaviruses (LCMV): LCMV Primary Screen - GLuc reporter signal (AID 1347086; calls by dose curve; note: nearly all actives have a fitted effect of over 70% in size; note: potency is the fitted concentration of half-maximal effect).
Sequence of Nucleoprotein (Lymphocytic choriomeningitis virus (strain Armstrong)) (P09992 whole entry, looked up): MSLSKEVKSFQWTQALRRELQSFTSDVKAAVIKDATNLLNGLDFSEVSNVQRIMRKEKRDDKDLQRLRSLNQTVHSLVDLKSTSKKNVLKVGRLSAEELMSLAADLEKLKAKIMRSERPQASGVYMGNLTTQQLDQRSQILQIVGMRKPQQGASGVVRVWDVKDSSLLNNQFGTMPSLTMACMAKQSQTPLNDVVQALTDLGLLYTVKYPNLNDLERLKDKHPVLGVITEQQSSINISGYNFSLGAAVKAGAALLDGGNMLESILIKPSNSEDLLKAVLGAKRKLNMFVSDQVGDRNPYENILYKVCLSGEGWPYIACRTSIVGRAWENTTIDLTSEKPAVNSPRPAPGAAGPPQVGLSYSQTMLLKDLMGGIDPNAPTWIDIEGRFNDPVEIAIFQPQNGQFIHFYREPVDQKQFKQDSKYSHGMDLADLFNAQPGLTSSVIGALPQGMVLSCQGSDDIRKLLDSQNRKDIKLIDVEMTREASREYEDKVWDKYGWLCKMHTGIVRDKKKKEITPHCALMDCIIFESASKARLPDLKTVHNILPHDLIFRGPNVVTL
Assay [4] in a line: qHTS of pediatric cancer cell lines to identify multiple opportunities for drug repurposing: Primary screen for TC32 cells (AID 1347089). Note: nearly all actives have a fitted effect of over 60% in size. The procedure, abridged: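 qHTS, TC32, 48 h drug treatment, CellTiter-Glo luminescence as a proxy for metabolically active cells; primary top concentration 46 µM (MIPE 11-pt, NPC 8-pt); confirmatory 11-pt.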
Assay [5] in a line: qHTS of pediatric cancer cell lines to identify multiple opportunities for drug repurposing: Primary screen for DAOY cells (AID 1347090). Note: nearly all actives have a fitted effect of over 55% in size. Note: potency is the fitted concentration of half-maximal effect. The essentials:
(§1)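 Viability measured as metabolically active cells via CellTiter-Glo luminescence following 48 hours of compound exposure, 11-point dilutions in confirmatory testing. 500-1,000 cells/well plated 5 hours before dosing; controls were DMSO and 2.3 µM bortezomib.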

A short description of assay [6]: qHTS of pediatric cancer cell lines to identify multiple opportunities for drug repurposing: Primary screen for SJ-GBM2 cells (AID 1347091). Note: potency is the fitted concentration of half-maximal effect. The essentials: as §1
Assay [7] in a line: qHTS of pediatric cancer cell lines to identify multiple opportunities for drug repurposing: Primary screen for A673 cells (AID 1347092). Note: nearly all actives have a fitted effect of over 45% in size. Note: potency is the fitted concentration of half-maximal effect. The essentials: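 Luminescence from CellTiter-Glo, taken after 15 min at room temperature, served as the proxy for metabolically active cells following 48 h treatment. Both potency and efficacy were taken from curves fitted to the titration data.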

Assay [8] can be described thus: qHTS of pediatric cancer cell lines to identify multiple opportunities for drug repurposing: Primary screen for BT-37 cells (AID 1347094). Note: potency is the fitted concentration of half-maximal effect. The procedure, abridged: (§2)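 Readout: CellTiter-Glo luminescence, 48 h treatment. Controls DMSO (neutral) and bortezomib 2.3 µM final (positive). Potency and efficacy taken from primary-screen concentration-response curves.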
The nature of assay [9]: qHTS of pediatric cancer cell lines to identify multiple opportunities for drug repurposing: Primary screen for NB-EBc1 cells (AID 1347095). Note: potency is the fitted concentration of half-maximal effect. The procedure, abridged: as §2
The nature of assay [10]: qHTS of pediatric cancer cell lines to identify multiple opportunities for drug repurposing: Primary screen for U-2 OS cells (AID 1347096). Note: nearly all actives have a fitted effect of over 50% in size. The procedure, abridged:
(§3)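 Viability after 48 h compound treatment at 37C, 500-1,000 cells/well, read as ATP luminescence with CellTiter-Glo. Primary screens used 11-point (MIPE, 0.78 nM-46 µM) or 8-point (NPC, 0.59 nM-46 µM) final concentrations; follow-up screens used 11-point dilutions.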

A short description of assay [11]: qHTS of pediatric cancer cell lines to identify multiple opportunities for drug repurposing: Primary screen for Saos-2 cells (AID 1347097). Note: nearly all actives have a fitted effect of over 40% in size. Note: potency is the fitted concentration of half-maximal effect. The essentials:
as §2

Assay [12] in a line: qHTS of pediatric cancer cell lines to identify multiple opportunities for drug repurposing: Primary screen for BT-12 cells (AID 1347101). Note: nearly all actives have a fitted effect of over 25% in size. Note: potency is the fitted concentration of half-maximal effect. The essentials:
(§4)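 Cells (500-1,000/well) rested 5 h, then received compounds for 48 h; metabolically active cells were measured by CellTiter-Glo luminescence. Final concentrations spanned up to 46 µM (MIPE, 11-point) or 0.59 nM-46 µM (NPC, 8-point) in primary screens, 11-point in follow-ups.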

Assay [13] in a line: qHTS of pediatric cancer cell lines to identify multiple opportunities for drug repurposing: Primary screen for Rh18 cells (AID 1347102). Note: nearly all actives have a fitted effect of over 65% in size. The procedure, abridged: as §3
Assay [14] in a line: qHTS of pediatric cancer cell lines to identify multiple opportunities for drug repurposing: Primary screen for OHS-50 cells (AID 1347103). Note: nearly all actives have a fitted effect of over 40% in size. Note: potency is the fitted concentration of half-maximal effect. The essentials: as §4
Assay [15] is described as follows: qHTS of pediatric cancer cell lines to identify multiple opportunities for drug repurposing: Primary screen for SK-N-MC cells (AID 1347093). Note: potency is the fitted concentration of half-maximal effect. The essentials: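 Metabolically active cells were quantified by ATP-dependent luminescence (CellTiter-Glo, 15 min at room temperature) following 48 h treatment. Cells had been plated at 500-1,000 per well and settled for 5 h beforehand.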

Assay [16] in a line: qHTS of pediatric cancer cell lines to identify multiple opportunities for drug repurposing: Primary screen for NB1643 cells (AID 1347099). Note: nearly all actives have a fitted effect of over 50% in size. Note: potency is the fitted concentration of half-maximal effect. The essentials:
as §2

A short description of assay [17]: qHTS of pediatric cancer cell lines to identify multiple opportunities for drug repurposing: Primary screen for LAN-5 cells (AID 1347100). Note: potency is the fitted concentration of half-maximal effect. The procedure, abridged:
as §3

A short description of assay [18]: qHTS of pediatric cancer cell lines to identify multiple opportunities for drug repurposing: Primary screen for SK-N-SH cells (AID 1347098). Note: potency is the fitted concentration of half-maximal effect; nearly all actives have a fitted effect of over 65% in size. The procedure, abridged: as §4

`COc1ccc(-c2c(-c3ccc(O)cc3O)n[nH]c2C)cc1`: the Potency result in assay [1], in assay [2] and in assay [3] was “inactive” in each case.

For the compound `COc1cccc2cc(-c3nc(C4CCC(C(=O)O)CC4)n4ncnc(N)c34)[nH]c12` (centres undefined), the Potency in [1] was 0.611 µM (active); in assay [2], 1.72 µM (active); in [3] it was 3.06 µM (active).

Regarding `CCOC(=O)Nc1ccc(NCc2ccc(F)cc2)cc1N`, the Potency was 5.44 µM (active) in [1], 1.37 µM (active) in assay [2], 1.53 µM (active) in assay [3] and 18.7 µM (active) in [7]. Further, the Potency entry in assay [4], in assay [5], in [6], in assay [8], in [9] and in assay [10] was “inactive” in each case. The Potency entry in assay [11], in assay [12], in assay [13] and in assay [14] was “inactive” each time.

Regarding `N=c1c2c(-c3ccccc3)c(-c3ccccc3)n(Cc3ccccc3)c2ncn1C1CCC(O)CC1` (centres undefined), the Potency in assay [1] is 1.09 µM (active); in assay [2] it was 0.544 µM (active); in assay [3] it was 1.72 µM (active); in assay [6] it was 18.7 µM (active); in assay [7] it was 18.7 µM (active); in [15] it was 16.6 µM (active). For the same compound, the Potency in assay [8] was 0.968 µM (active); in assay [9] it was 0.59 µM (active); in assay [11], 23.5 µM (active); in assay [16], 4.69 µM (active); in assay [17], 1.05 µM (active); in assay [12] it was 6.85 µM (active). The Potency entry in assay [5] is “inactive”.

In the case of `CCNC(=O)CC1N=C(c2ccc(Cl)cc2)c2cc(OC)ccc2-n2c(C)nnc21` (centres undefined), the Potency was 7.69 µM (active) in assay [1]; 1.53 µM (active) in assay [2]; 2.43 µM (active) in [3]; 2.96 µM (active) in assay [7]; 2.96 µM (active) in assay [15]; 20.9 µM (active) in [9]. Moreover, the Potency in assay [18] is 15.2 µM (active); in [16], 14.8 µM (active); in assay [17] it was 10.5 µM (active); in assay [14], 21.7 µM (active). The Potency entry in assay [4] was “inactive”.

As to `COc1cccc2nc(-c3cccs3)nc(NN3C(=O)C=C(C)C3=O)c12`, the Potency in [1] is 2.73 µM (active); in assay [2] it was 6.11 µM (active); in assay [3] it was 7.69 µM (active).

Take `Cc1cn2c(-c3cn[nH]c3)cnc2c(Nc2ccc(C(=O)N3CCNCC3)cc2F)n1`: the Potency was 3.85 µM (active) in [1], 1.93 µM (active) in assay [2] and 2.73 µM (active) in assay [3].

Consider `Cc1cc2c(F)c(Oc3ncnn4cc(OC[C@@H](C)O)c(C)c34)ccc2[nH]1`, for which the Potency in assay [1] was 24.3 µM (active); in assay [3], 13.7 µM (active).

Take `COc1cc2nc(N3CCCN(C)CC3)nc(NC3CCN(Cc4ccccc4)CC3)c2cc1OC`: the Potency in [1] was 0.611 µM (active); in [2] it was 21.7 µM (active); in assay [3], 12.2 µM (active).

Regarding `CC(C)(C)OC(=O)Nc1ccc(-c2cc(C(=O)NCCCCCCC(=O)NO)no2)cc1`, the Potency in assay [1] is 17.2 µM (active); in [2], 19.3 µM (active).

For `Cn1cc(-c2[nH]c3cc(NC(=O)[C@H](N)C4CCCCC4)cc4c3c2C=NNC4=O)cn1`, the figures for the Potency in assay [1], in assay [2] and in assay [3] were 3.43 µM (active), 4.85 µM (active) and 2.73 µM (active), respectively.

For the compound `COc1ccccc1[C@H](c1cccc2ccccc12)[C@@](C)(C#N)C(=O)N1CCC(c2cccc(C(F)(F)F)c2)CC1`, the Potency in assay [1] is 21.7 µM (active). Besides, the Potency entry in assay [3] was “inactive”.

In the case of `CC(C)[C@H](CO)Nc1nc(Nc2ccc(C(=O)O)c(Cl)c2)c2ncn(C(C)C)c2n1`, the values for the Potency in [1] and in assay [2] were 0.217 µM (active) and 3.85 µM (active), respectively. For the same compound, in assay [3], the Potency entry was “inactive”.

Consider `Cc1nc2cnc3ccc(C#Cc4cccnc4)cc3c2n1-c1ccc(C(C)(C)C#N)cc1`, for which the values for the Potency in [1], in assay [2] and in assay [3] were 0.0432 µM (active), 0.109 µM (active) and 0.109 µM (active), respectively.

`CCc1cncnc1N1CCN(Cc2nc3ccc(C(F)(F)F)cc3[nH]2)CC1`: the Potency result in assay [1] and in assay [2] was “inactive” each time.

Take `OCCn1cc(-c2ccc3c(c2)CCC3=NO)c(-c2ccncc2)n1`: the Potency was 10.9 µM (active) in assay [1], 1.72 µM (active) in assay [2] and 7.69 µM (active) in [3].

For the compound `c1cc2c(cc1[C@H]1OC[C@H]3[C@H]1CO[C@H]3c1ccc3c(c1)OCO3)OCO2`, the Potency result in assay [1], in [2], in assay [3], in assay [4], in [5] and in assay [6] was “inactive” in each case. Further, the Potency result in [7], in assay [15], in [8], in assay [9], in assay [10] and in assay [16] was “inactive” in each case. Also, the Potency result in assay [17], in assay [12], in assay [13] and in assay [14] was “inactive” in each case.

Consider `CCCS(=O)(=O)Nc1ccc(F)c(C(=O)c2c[nH]c3ncc(-c4ccc(Cl)cc4)cc23)c1F`, for which the Potency entry in assay [3] is “inactive”.

As to `CC(O)=C(C#N)C(=O)Nc1ccc(C(F)(F)F)cc1`, the Potency in assay [3] is 19.3 µM (active).

Turning to `CO/C=C(/C(=O)OC)c1ccccc1Oc1cc(Oc2ccccc2C#N)ncn1`, the Potency is 22.4 µM (active) in assay [1]; 10 µM (active) in assay [3]; 9.69 µM (active) in assay [5]; 17.2 µM (active) in assay [15]; 27.3 µM (active) in assay [9]; 21.7 µM (active) in [17]. Besides, the Potency in assay [12] was 8.93 µM (active); in assay [14], 14.2 µM (active).
